# Where “and” joins values, the source holds several entries; their conditions need not be identical. Identical values can stand only once. Like-named read-outs stand apart in the source and are kept apart here.
# Tests used:
# Conditions in all cases: concentration: 1 μM, replicates: in singlicate, n = 1
# TLK2 = system: TLK2
# TNIK = system: TNIK
# TNK1 = system: TNK1
# TNK2 = system: TNK2
# TNNI3K = system: TNNI3K
# TRKA = system: T1, TRKA
# T1 construct: gene NTRK1
# TRKB = system: TRKB
# TRKC = system: T2, TRKC
# T2 construct: gene NTRK3
# TRPM6 = system: TRPM6
# TSSK1B = system: TSSK1B
# TSSK3 = system: TSSK3
# TTK = system: TTK
# TXK = system: TXK
# [1] = system: TYK2(JH1domain-catalytic)
# [2] = system: TYK2(JH2domain-pseudokinase)
# TYRO3 = system: TYRO3
# ULK1 = system: ULK1
# ULK2 = system: ULK2
# ULK3 = system: ULK3
# VEGFR2 = system: T3, VEGFR2
# T3 construct: gene KDR
# 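Also: KINOMEscan kinase panel screen.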
smiles,measurement,setting,value
Cl.Oc1cccc(Nc2ccnc3cc(-c4ccncc4)ccc23)c1 [GW494601],%Inh,TLK2,9%
same,%Inh,TNIK,86%
same,%Inh,TNK1,72%
same,%Inh,TNK2,16%
same,%Inh,TNNI3K,33%
same,%Inh,TRKA,68%
same,%Inh,TRKB,11%
same,%Inh,TRKC,25%
same,%Inh,TRPM6,0%
same,%Inh,TSSK1B,0%
same,%Inh,TSSK3,6%
same,%Inh,TTK,39%
same,%Inh,TXK,97.6%
same,%Inh,[1],93.1%
same,%Inh,[2],49%
same,%Inh,TYRO3,82%
same,%Inh,ULK1,0%
same,%Inh,ULK2,0%
same,%Inh,ULK3,31%
same,%Inh,VEGFR2,95.4%
Cn1cc(-c2ccc3c(c2)CCN3C(=O)Cc2ccccc2Cl)c2c(N)ncnc21 [GSK2608885],%Inh,TLK2,0%
same,%Inh,TNIK,69%
same,%Inh,TNK1,100%
same,%Inh,TNK2,74%
same,%Inh,TNNI3K,64%
same,%Inh,TRKA,42%
same,%Inh,TRKB,0%
same,%Inh,TRKC,0%
same,%Inh,TRPM6,33%
same,%Inh,TSSK1B,17%
same,%Inh,TSSK3,7%
same,%Inh,TTK,17%
same,%Inh,TXK,85%
same,%Inh,[1],33%
same,%Inh,[2],0%
same,%Inh,TYRO3,100%
same,%Inh,ULK1,6%
same,%Inh,ULK2,0%
same,%Inh,ULK3,6%
same,%Inh,VEGFR2,82%
c1ccc(-c2n[nH]cc2-c2ccnc3ccccc23)nc1 [GW271431],%Inh,TLK2,0%
same,%Inh,TNIK,32%
same,%Inh,TNK1,10%
same,%Inh,TNK2,19%
same,%Inh,TNNI3K,12%
same,%Inh,TRKA,35%
same,%Inh,TRKB,0%
same,%Inh,TRKC,0%
same,%Inh,TRPM6,29%
same,%Inh,TSSK1B,11%
same,%Inh,TSSK3,22%
same,%Inh,TTK,4%
same,%Inh,TXK,4%
same,%Inh,[1],17%
same,%Inh,[2],10%
same,%Inh,TYRO3,0%
same,%Inh,ULK1,0%
same,%Inh,ULK2,0%
same,%Inh,ULK3,1%
same,%Inh,VEGFR2,12%
O=C(Nc1n[nH]c2cc(-c3cccc(F)c3)ccc12)C1CC1 [SB-735464],%Inh,TLK2,0%
same,%Inh,TNIK,72%
same,%Inh,TNK1,9%
same,%Inh,TNK2,0%
same,%Inh,TNNI3K,0%
same,%Inh,TRKA,4%
same,%Inh,TRKB,2%
same,%Inh,TRKC,38%
same,%Inh,TRPM6,7%
same,%Inh,TSSK1B,0%
same,%Inh,TSSK3,9%
same,%Inh,TTK,21%
same,%Inh,TXK,14%
same,%Inh,[1],1%
same,%Inh,[2],10%
same,%Inh,TYRO3,0%
same,%Inh,ULK1,2%
same,%Inh,ULK2,12%
same,%Inh,ULK3,29%
same,%Inh,VEGFR2,12%
CC(C)(C)n1cnc2c(N)ncnc21 [SKF-97359],%Inh,TLK2,2%
same,%Inh,TNIK,0%
same,%Inh,TNK1,16%
same,%Inh,TNK2,40%
same,%Inh,TNNI3K,0%
same,%Inh,TRKA,74%
same,%Inh,TRKB,47%
same,%Inh,TRKC,18%
same,%Inh,TRPM6,3%
same,%Inh,TSSK1B,0%
same,%Inh,TSSK3,45%
same,%Inh,TTK,0%
same,%Inh,TXK,0%
same,%Inh,[1],21%
same,%Inh,[2],1%
same,%Inh,TYRO3,0%
same,%Inh,ULK1,0%
same,%Inh,ULK2,0%
same,%Inh,ULK3,0%
same,%Inh,VEGFR2,0%
NS(=O)(=O)c1cccc(-c2ccc3nccc(-c4cccc(S(N)(=O)=O)c4)c3c2)c1 [GW867253],%Inh,TLK2,15%
same,%Inh,TNIK,16%
same,%Inh,TNK1,0%
same,%Inh,TNK2,0%
same,%Inh,TNNI3K,0%
same,%Inh,TRKA,0%
same,%Inh,TRKB,0%
same,%Inh,TRKC,0%
same,%Inh,TRPM6,0%
same,%Inh,TSSK1B,0%
same,%Inh,TSSK3,0%
same,%Inh,TTK,0%
same,%Inh,TXK,5%
same,%Inh,[1],0%
same,%Inh,[2],39%
same,%Inh,TYRO3,0%
same,%Inh,ULK1,12%
same,%Inh,ULK2,81%
same,%Inh,ULK3,18%
same,%Inh,VEGFR2,4%
CN(C(=O)c1ccc(-c2cc(-c3c[nH]nc3-c3ccccn3)ccn2)cc1)C1CCOCC1 [GW810083],%Inh,TLK2,0%
same,%Inh,TNIK,23%
same,%Inh,TNK1,0%
same,%Inh,TNK2,0%
same,%Inh,TNNI3K,0%
same,%Inh,TRKA,38%
same,%Inh,TRKB,41%
same,%Inh,TRKC,17%
same,%Inh,TRPM6,0%
same,%Inh,TSSK1B,0%
same,%Inh,TSSK3,33%
same,%Inh,TTK,0%
same,%Inh,TXK,0%
same,%Inh,[1],12%
same,%Inh,[2],25%
same,%Inh,TYRO3,0%
same,%Inh,ULK1,5%
same,%Inh,ULK2,14%
same,%Inh,ULK3,12%
same,%Inh,VEGFR2,0%
NCCNS(=O)(=O)c1ccc(-c2ccnc3[nH]ccc23)cc1 [GSK977617],%Inh,TLK2; 1 µM,37% and 34%
same,%Inh,TNIK; 1 µM,61% and 55%
same,%Inh,TNK1,0%
same,%Inh,TNK2; 1 µM,4% and 6%
same,%Inh,TNNI3K; 1 µM,13% and 5%
same,%Inh,TRKA; 1 µM,100% and 97.9%
same,%Inh,TRKB; 1 µM,89% and 82%
same,%Inh,TRKC; 1 µM,80% and 63%
same,%Inh,TRPM6,0%
same,%Inh,TSSK1B; 1 µM,56% and 46%
same,%Inh,TSSK3; 1 µM,34% and 22%
same,%Inh,TTK; 1 µM,36% and 30%
same,%Inh,TXK; 1 µM,10% and 0%
same,%Inh,[1]; 1 µM,84% and 79%
same,%Inh,[2]; 1 µM,38% and 30%
same,%Inh,TYRO3,0%
same,%Inh,ULK1; 1 µM,93.8% and 83%
same,%Inh,ULK2; 1 µM,39% and 33%
same,%Inh,ULK3; 1 µM,64% and 35%
same,%Inh,VEGFR2; 1 µM,7% and 24%
Cl.Cl.Cl.Fc1ccc(-c2ncn(C3CCNCC3)c2-c2ccnc(Nc3ccccc3)n2)cc1 [SB-238039],%Inh,TLK2; 1 µM,13% and 0%
same,%Inh,TNIK; 1 µM,86% and 84%
same,%Inh,TNK1; 1 µM,58% and 12%
same,%Inh,TNK2; 1 µM,0% and 10%
same,%Inh,TNNI3K,0%
same,%Inh,TRKA,0%
same,%Inh,TRKB; 1 µM,18% and 16%
same,%Inh,TRKC; 1 µM,67% and 0%
same,%Inh,TRPM6; 1 µM,6% and 0%
same,%Inh,TSSK1B,0%
same,%Inh,TSSK3; 1 µM,19% and 5%
same,%Inh,TTK; 1 µM,15% and 3%
same,%Inh,TXK; 1 µM,3% and 0%
same,%Inh,[1]; 1 µM,35% and 0%
same,%Inh,[2]; 1 µM,18% and 0%
same,%Inh,TYRO3; 1 µM,0% and 12%
same,%Inh,ULK1; 1 µM,28% and 6%
same,%Inh,ULK2; 1 µM,21% and 29%
same,%Inh,ULK3; 1 µM,24% and 26%
same,%Inh,VEGFR2; 1 µM,0% and 9%
CCc1nc(-c2cccc(C)c2)c(-c2ccnc(NCc3ccccc3)c2)s1,%Inh,TLK2,0%
same,%Inh,TNIK,24%
same,%Inh,TNK1,0%
same,%Inh,TNK2,0%
same,%Inh,TNNI3K,0%
same,%Inh,TRKA,0%
same,%Inh,TRKB,0%
same,%Inh,TRKC,0%
same,%Inh,TRPM6,0%
same,%Inh,TSSK1B,22%
same,%Inh,TSSK3,1%
same,%Inh,TTK,12%
same,%Inh,TXK,0%
same,%Inh,[1],0%
same,%Inh,[2],0%
same,%Inh,TYRO3,0%
same,%Inh,ULK1,0%
same,%Inh,ULK2,8%
same,%Inh,ULK3,0%
same,%Inh,VEGFR2,0%
COCCNC(=O)c1ccc(-c2cc(C(=O)NC3CC3)cc(F)c2C)cc1 [GW868318],%Inh,TLK2,0%
same,%Inh,TNIK,0%
same,%Inh,TNK1,40%
same,%Inh,TNK2,16%
same,%Inh,TNNI3K,11%
same,%Inh,TRKA,27%
same,%Inh,TRKB,43%
same,%Inh,TRKC,30%
same,%Inh,TRPM6,20%
same,%Inh,TSSK1B,0%
same,%Inh,TSSK3,24%
same,%Inh,TTK,0%
same,%Inh,TXK,18%
same,%Inh,[1],9%
same,%Inh,[2],33%
same,%Inh,TYRO3,21%
same,%Inh,ULK1,46%
same,%Inh,ULK2,37%
same,%Inh,ULK3,47%
same,%Inh,VEGFR2,16%
N#Cc1c(N2CCOCC2)sc(-c2ccn[nH]2)c1-c1ccc(Cl)cc1,%Inh,TLK2,0%
same,%Inh,TNIK,0%
same,%Inh,TNK1,0%
same,%Inh,TNK2,0%
same,%Inh,TNNI3K,0%
same,%Inh,TRKA,12%
same,%Inh,TRKB,6%
same,%Inh,TRKC,8%
same,%Inh,TRPM6,0%
same,%Inh,TSSK1B,0%
same,%Inh,TSSK3,0%
same,%Inh,TTK,19%
same,%Inh,TXK,0%
same,%Inh,[1],14%
same,%Inh,[2],20%
same,%Inh,TYRO3,0%
same,%Inh,ULK1,8%
same,%Inh,ULK2,15%
same,%Inh,ULK3,20%
same,%Inh,VEGFR2,11%
COc1ccc(CNC(=O)NC2CCN(c3ccnc(Nc4ccc(OC)cc4)n3)C2)cc1 (stereo not drawn) [GSK1379727],%Inh,TLK2,0%
same,%Inh,TNIK,0%
same,%Inh,TNK1,0%
same,%Inh,TNK2,12%
same,%Inh,TNNI3K,0%
same,%Inh,TRKA,0%
same,%Inh,TRKB,0%
same,%Inh,TRKC,47%
same,%Inh,TRPM6,0%
same,%Inh,TSSK1B,13%
same,%Inh,TSSK3,5%
same,%Inh,TTK,18%
same,%Inh,TXK,0%
same,%Inh,[1],37%
same,%Inh,[2],46%
same,%Inh,TYRO3,0%
same,%Inh,ULK1,0%
same,%Inh,ULK2,0%
same,%Inh,ULK3,9%
same,%Inh,VEGFR2,0%
Cc1nnc(-c2ccc3occ(-c4ccc(C(C)O)cc4)c3c2)o1 (stereo not drawn),%Inh,TLK2,0%
same,%Inh,TNIK,0%
same,%Inh,TNK1,0%
same,%Inh,TNK2,0%
same,%Inh,TNNI3K,27%
same,%Inh,TRKA,0%
same,%Inh,TRKB,0%
same,%Inh,TRKC,37%
same,%Inh,TRPM6,0%
same,%Inh,TSSK1B,0%
same,%Inh,TSSK3,1%
same,%Inh,TTK,8%
same,%Inh,TXK,4%
same,%Inh,[1],0%
same,%Inh,[2],2%
same,%Inh,TYRO3,6%
same,%Inh,ULK1,1%
same,%Inh,ULK2,2%
same,%Inh,ULK3,6%
same,%Inh,VEGFR2,0%
CCn1cnc2c(N)ncnc21 [GW345098],%Inh,TLK2,0%
same,%Inh,TNIK,17%
same,%Inh,TNK1,7%
same,%Inh,TNK2,10%
same,%Inh,TNNI3K,4%
same,%Inh,TRKA,24%
same,%Inh,TRKB,0%
same,%Inh,TRKC,7%
same,%Inh,TRPM6,81%
same,%Inh,TSSK1B,20%
same,%Inh,TSSK3,6%
same,%Inh,TTK,0%
same,%Inh,TXK,8%
same,%Inh,[1],23%
same,%Inh,[2],0%
same,%Inh,TYRO3,32%
same,%Inh,ULK1,0%
same,%Inh,ULK2,21%
same,%Inh,ULK3,0%
same,%Inh,VEGFR2,0%
